# Source: PubChem BioAssay
# A selection: hits, their analogues and other compounds. The true share with any hit is near 3.5%.
# FBW7 activator: activators of human E3 ligase FBW7; AlphaScreen FBW7–phospho-cyclin E peptide binding, activator screen; Q969H0; hit rate 0.13% among 650,000; normalized activity (activation), % at 26.1 µM; AID 1259310; in the data active = normalized activity above about 1.9%;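 note: purified mutant Fbw7 with reduced substrate affinity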
# MITF inh: blocks human microphthalmia-associated transcription factor | hit rate 0.91% among 650,000 | AID 1259374 | inhibition, % at 2.6 µM | AlphaScreen MITF homodimerization, bead proximity signal; in the data active = inhibition above about 50%;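 note: 0% = vehicle wells with protein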
# TEAD-YAP block: TEAD-YAP interaction inhibition. HEK-TIYL cells, TEAD-Gal4/YAP UAS-luciferase luminescence. inhibition, % at 9.12 µM. hit rate 1.4% among 640,000; in the data active = inhibition above about 32%;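 note: 0% = median of test compound wells and 100% = reference inhibitor wells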
# GPR151 ag: activates the human receptor GPR151. Q8TDV0. PathHunter beta-arrestin GPR151 cells, luminescence. activation, % at 11.2 µM. hit rate 1% among 650,000. AID 1508602; in the data active = activation above about 4.9%;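 note: 0% = median of compound wells and 100% = cells with positive control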
# Target sequence (Q8TDV0 whole entry, looked up): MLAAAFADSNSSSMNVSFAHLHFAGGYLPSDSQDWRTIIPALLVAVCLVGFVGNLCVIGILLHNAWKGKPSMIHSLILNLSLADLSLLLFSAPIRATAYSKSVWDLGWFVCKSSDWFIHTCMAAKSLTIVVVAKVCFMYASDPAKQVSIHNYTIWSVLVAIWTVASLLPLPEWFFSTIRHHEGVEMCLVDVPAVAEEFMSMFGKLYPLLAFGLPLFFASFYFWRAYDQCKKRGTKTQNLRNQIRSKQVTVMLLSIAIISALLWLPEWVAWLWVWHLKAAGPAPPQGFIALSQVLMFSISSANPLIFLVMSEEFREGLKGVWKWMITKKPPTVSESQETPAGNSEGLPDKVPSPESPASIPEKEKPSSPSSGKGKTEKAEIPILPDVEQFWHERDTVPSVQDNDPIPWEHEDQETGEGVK
# MITF inh conf: confirmation of human MITF inhibitors; inhibition, % at 2.6 µM; hit rate 16% among 4,700; AlphaScreen MITF homodimerization, biotin/His-MITF beads; shares compounds with MITF inh; AID 1259372;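 active = inhibition above a cutoff derived from the DMSO control wells, cut at about 28% in these data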;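 note: 0% = MITF dimer wells with DMSO only; inhibitors lower the bead chemiluminescence by keeping MITF from dimerizing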
# AlphaScreen DR: AlphaScreen optical interference, dose response counter-screen | shares compounds with MITF inh | AlphaScreen optical interference counterscreen, cell-free | IC50, µM | hit rate 6% among 480; call rule not given here
# AS interf ctr: counter-screen: compounds optically interfering with AlphaScreen | inhibition, % at 2.6 µM | hit rate 7.6% among 4,700 | LysRS AlphaScreen counterscreen, signal interference, triplicate | shares compounds with MITF inh | AID 1259376;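 active = inhibition above a cutoff derived from the DMSO control wells, cut at about 30% in these data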
# Numbers without * were called inactive; . = not tested or not shown.
SMILES,FBW7 activator,MITF inh,TEAD-YAP block,GPR151 ag,MITF inh conf,AS interf ctr,others
COc1ccccc1C(=O)Nc1noc2ccccc12,0.1,14.8,27.3,-4.7,.,.,
CCOC(=O)c1cc(-c2nnc(-c3ccc(C)cc3)o2)c(C)nc1C,0.6,8.2,-6.6,-0.6,.,.,
COc1ccc2c(=O)c(-c3ccc4c(c3)OCCO4)coc2c1,0.1,8.3,-66.7,-0.7,.,.,
O=c1c2cc(Cl)ccc2nc2ccc(N3CCCC3)nn12,0.1,-0.4,-47.6,-0.2,.,.,
CC(C)(C)NC(=O)COC(=O)Cc1ccc(Cl)cc1,0.0,116.3*,-2.0,-0.1,16.1,-0.3,
CCOC(=O)c1oc(-c2ccc(F)cc2)nc1C,-0.1,67.3*,-5.6,4.8,14.3,16.5,
CN1CCN(CCNC(=O)c2cccc(CN(C(=O)c3nc4ccc(-c5cn[nH]c5)cc4s3)C3CC3)c2)CC1,1.6,77.5*,49.7*,0.0,71.6*,-14.3,AlphaScreen DR=>6.48
Cc1cc(OCCNCCO)ccc1C(C)C,-0.1,4.5,-5.9,-0.4,.,.,
CSc1ccc(CN2CCN(C(=O)C(c3ccccc3)c3ccccc3)CC2)cc1,0.1,53.1*,-2.6,-1.6,-0.3,-0.3,
COc1cc(NC(=O)c2cccc([N+](=O)[O-])c2C)ccc1NC(=O)c1ccco1,-0.1,7.5,-19.6,0.8,.,.,
C/C=C/c1ccc(OCCCCN2CCN(CC)CC2)c(OC)c1,-0.1,74.2*,6.6,-1.7,7.5,12.6,
COc1ccc(C(=O)Nc2cccc(C(=O)Nc3cccc(Cl)c3)c2)cc1,0.0,-0.7,-0.7,-0.7,.,.,
Cc1ccc(CN2CCN(Cc3ccc4nonc4c3)CC2CCO)cc1 (stereo not drawn),0.2,11.2,-1.1,-0.6,.,.,
Cc1ccc(NC(=O)CSc2nc3c(oc4ccccc43)c(=O)n2C)cc1,0.0,4.6,-0.4,1.3,.,.,
COc1ccc(C(N)c2nccn2C)cc1OC (stereo not drawn),-0.2,64.2*,-1.5,-1.0,25.6,61.4*,
COc1ccc(OC)c(S(=O)(=O)Oc2c(C)cccc2C)c1,-0.1,-4.8,-2.6,2.7,.,.,
CCCCn1c(=O)[nH]c(=O)c2c1nc(-c1ccc([N+](=O)[O-])o1)n2C,-0.2,79.0*,15.1,0.0,66.5*,5.2,AlphaScreen DR=>7
Cc1ccc(NC(=O)CCC(=O)NNC(=O)/C=C/c2ccccc2)c(C)c1,-0.1,7.8,-9.3,-1.3,.,.,
COc1cccc(CN2CCN(Cc3ccc(OC)c(OC)c3OC)CC2)c1OC,-0.1,76.7*,-2.4,0.2,11.0,13.9,
O=C(Cc1nc2scc(-c3ccccc3)c2c(=O)[nH]1)N1CCCC1,-0.1,6.4,-2.4,-0.1,.,.,
CC(C)N(CCO)Cc1ccc(OCC(O)CN(C)Cc2ccccc2)cc1 (stereo not drawn),0.2,-4.5,2.0,-0.3,.,.,
COCC(C)n1c(C)cc(C(=O)COC(=O)c2c(OC)cccc2OC)c1C (stereo not drawn),-0.1,9.8,21.6,-1.6,.,.,
CC(=O)c1cccc(-c2cnn3c(NCc4ccco4)ccnc23)c1,0.0,19.5,-43.8,1.0,.,.,
CNC(=O)c1cc(F)c(F)cc1Nc1cc(Nc2ccc(N3CCOCC3)cc2OC)ncc1C(F)(F)F,0.0,-1.1,5.7,0.4,.,.,
CCOC(=O)c1c(C)[nH]c(C(=O)C(C)Nc2cc(NC(C)=O)ccc2OC)c1C (stereo not drawn),-0.1,0.9,1.4,-1.8,.,.,
SMILES,FBW7 activator,MITF inh,TEAD-YAP block,GPR151 ag,MITF inh conf,AS interf ctr,others
COc1ccc(CNS(=O)(=O)c2ccc(F)c(C(=O)Nc3c(F)cc(F)cc3Br)c2)cc1,-0.1,-4.1,-8.6,-1.6,.,.,
O=C(COC(=O)c1ccco1)c1ccc2ccccc2c1,0.0,92.3*,-0.5,3.0,9.1,8.1,
CC(=O)CC1OC(=O)C(Br)=C1NCc1ccccc1 (stereo not drawn),0.2,11.4,1.2,-1.3,.,.,
NS(=O)(=O)c1ccc(CNS(=O)(=O)c2c(F)cc(F)cc2Br)cc1,-0.1,-3.7,-5.2,-0.4,.,.,
CCn1c2ccccc2c2cc(CN3CCN(C(=O)c4c(OC)cccc4OC)CC3)ccc21,-0.2,39.8,-6.5,-1.2,.,.,
CC1(CC(=O)N/N=C/c2cccc(Br)c2)OCCO1,-0.3,1.6,-9.7,-1.0,.,.,
COCCNCCOCCOc1c(C)cccc1C(C)(C)C,-0.1,61.3*,-7.9,-2.4,15.7,17.5,
Nc1ccc(C(=O)Nc2nc3ccc(C(=O)N4CCOCC4)cc3s2)cc1,0.0,-1.6,7.5,-1.3,.,.,
CS(=O)(=O)N1CCN(C2CCCCC2)CC1,0.3,58.2*,-5.2,-0.2,-1.1,-0.4,
COc1nc(Nc2ccc(N3CCOCC3)cc2)nc(-c2ccc(C(N)=O)cc2)n1,-0.1,-1.2,-4.0,0.9,.,.,
Cc1cccc(CN(C)CCc2ccccn2)c1,-0.2,69.4*,4.0,1.1,8.6,24.7,
COc1ccc(Cl)cc1NC(=O)CN1CCN(CC(=O)c2ccco2)CC1,-0.4,53.2*,0.8,1.4,7.9,11.6,
CN1C(=O)N(C)C2OC(C3OC4C(O3)N(C)C(=O)N4C)OC21 (stereo not drawn),0.1,54.7*,1.9,-0.2,8.4,11.0,
COc1cc(CN2CCN(Cc3cccc(C)c3)CC2)cc(OC)c1OC,-0.6,41.9,-3.7,-0.2,.,.,
O=C(Nc1ccc(O)cc1)c1cc(S(=O)(=O)N2CCCC2)ccc1Cl,0.2,70.5*,6.9,0.7,5.0,5.3,
COc1ccc(C(=O)Nc2ccc(NC(=O)c3ccccn3)cn2)cc1,-0.2,-6.2,-0.3,0.7,.,.,
Cc1ccc(S(=O)(=O)Cn2nnnc2CN2CCOCC2)cc1,0.1,64.2*,-6.1,-1.1,9.9,9.8,
O=C(OC1CCCC1=O)c1ccc(Cl)c(S(=O)(=O)N2CCOCC2)c1 (stereo not drawn),0.1,66.1*,3.5,-1.0,50.9*,7.8,AlphaScreen DR=>6.69
CCN1CCN(CCOc2ccc(C#N)cc2)CC1,-0.1,53.8*,9.4,0.3,6.4,8.4,
Cc1ccc2c(c1)c(=O)c1ccccc1n2CC(=O)Nc1ccc(F)cc1F,0.1,77.4*,-0.5,-0.5,4.1,4.6,
COc1ccc(-c2c(F)ccc3cnc(Nc4ccc(-n5cnc(N6CCOCC6)n5)cc4)nc23)cc1F,0.5,56.0*,-9.8,-0.1,21.2,25.7,
CC(C)c1ccc(/C=C/C(=O)Nc2nn[nH]n2)cc1,0.9,51.8*,-21.1,0.7,8.7,13.5,
N#Cc1ccc(NC(=O)CN2C(=O)C3CCCN3C(=O)c3ccccc32)cc1 (stereo not drawn),0.2,72.0*,-7.9,-0.2,-22.9,-0.3,
COc1cc(CN2CCSCC2)ccc1OCc1ccccc1,0.1,53.1*,-50.0,1.0,14.1,24.4,
CC(NC(=O)Cc1ccc(F)cc1)c1ccccc1 (stereo not drawn),0.2,-6.7,-4.1,2.7,.,.,
Clc1ccc(C2=NN(c3cccc(Cl)c3Cl)C(c3ccc(Br)cc3)C2)cc1 (stereo not drawn),-0.1,-2.6,0.7,2.1,.,.,
CCOc1ccc(CN(C)CCc2ccccn2)cc1,-0.2,87.5*,0.6,-0.3,-10.4,7.2,
